APOBEC3A inh = human APOBEC3A DNA deaminase inhibition | P31941 | recombinant A3A, FAM/TAMRA ssDNA deamination fluorescence | 330,000 tested, 0.41% active | inhibition, % at 20 µM;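 active = at least 40% inhibition at 20 µM here, with at most 30% in a related deaminase screen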;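 note: plate controls were A3A with DMSO for no effect and wells lacking A3A enzyme for full effect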
Target sequence (P31941 whole entry, looked up): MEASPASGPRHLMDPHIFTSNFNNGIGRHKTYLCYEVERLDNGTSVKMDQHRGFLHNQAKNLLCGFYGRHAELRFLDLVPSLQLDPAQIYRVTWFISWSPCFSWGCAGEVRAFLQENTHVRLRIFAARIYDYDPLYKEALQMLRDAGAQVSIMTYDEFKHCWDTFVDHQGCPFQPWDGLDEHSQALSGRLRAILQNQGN
LANA-H2B inh = blocks KSHV LANA binding to histone H2A/H2B; Q9QR71; cell-free LANA-H2A/H2B peptide, fluorescence polarization; inhibition, % (concentration not given with the values); 320,000 tested, 0.6% active; AID 2629; in the data active = inhibition mostly above about 10%, no sharp cut-off; inactive = mostly below about 6.7%
HDAC3 inh = inhibitors of human histone deacetylase 3 | O15379 | recombinant HDAC3, fluorogenic peptide/trypsin coupled, fluorescence | inhibition, % at 8.3 µM | 320,000 tested, 0.15% active; in the data active = inhibition above about 26%, passing the limit was not always enough; inconclusive = no clear call, values can overlap the other calls
APOBEC3G inh = inhibitors of human APOBEC3G DNA deaminase; Q9HC16; recombinant A3G, ssDNA deamination FAM/TAMRA fluorescence; inhibition, % at 20 µM; 330,000 tested, 0.28% active;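 active = inhibition of at least 40% at 20 µM, with no more than 30% in the related APOBEC3A deaminase screen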;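 note: plate controls were DMSO wells with A3G for no effect and wells lacking A3G enzyme for full effect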
Target sequence (Q9HC16 whole entry, looked up): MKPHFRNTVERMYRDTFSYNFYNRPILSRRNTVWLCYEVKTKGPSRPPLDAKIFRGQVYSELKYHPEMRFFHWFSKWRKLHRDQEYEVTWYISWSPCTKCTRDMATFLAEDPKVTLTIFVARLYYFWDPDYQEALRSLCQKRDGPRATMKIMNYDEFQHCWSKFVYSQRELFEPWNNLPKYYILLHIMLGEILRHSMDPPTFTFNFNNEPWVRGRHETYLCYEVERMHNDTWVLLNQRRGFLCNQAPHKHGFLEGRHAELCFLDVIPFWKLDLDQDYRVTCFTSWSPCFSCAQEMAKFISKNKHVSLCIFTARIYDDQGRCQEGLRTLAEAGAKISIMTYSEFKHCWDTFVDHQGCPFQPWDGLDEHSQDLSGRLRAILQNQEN
Numbers without * were called inactive; ? = inconclusive; . = no result given; + = active, no number. A selection: hits, their analogues and other compounds. The true share with any hit is near 1.4%.

SMILES | APOBEC3A inh | LANA-H2B inh | HDAC3 inh | APOBEC3G inh
CN(C(=O)c1cccc(NC(=O)Cc2cccc([N+](=O)[O-])c2)c1)C1CCCC1 | 2 | 1 | 4 | -2
CCn1nc(C)cc1C(=O)N1CCCC(N(C)CCc2ccc(OC)c(OC)c2)C1 (stereo not given) | 1 | 0 | -5 | -2
O=C1C(c2ccccc2)=[N+]([O-])c2ccccc21 | -1 | 4 | -14 | -6
ClCc1nc2ccccc2c2ccccc12 | -3 | 1 | 5 | -7
CC(=O)N1CCN(C(=S)c2cccc([N+](=O)[O-])c2)CC1 | -6 | -1 | -3 | -9
Cc1cccc(C)c1NC(=O)CNC(=O)c1ccc(COc2ccccc2)cc1 | -4 | . | 5 | -10
C/C(=N\Nc1ccc(Cl)c(C(=O)O)c1)c1ccc(N2CCOCC2)cc1 | 0 | 11* | 3 | 2
CCCC(=O)Oc1ccc(N(C(=O)CCC)S(=O)(=O)c2cccc([N+](=O)[O-])c2)cc1 | -4 | 3 | 50* | -10
O=C(Nc1ccc(Cc2ccncc2)cc1)c1ccc(S(=O)(=O)N2CCCC2)cc1 | -1 | . | . | -5
Cc1ccc(C(=O)n2nc(-c3ccco3)nc2N)cc1 | 0 | -4 | 40* | 2
O=c1ccc2c(-c3ccccc3)c3ccc(O)cc3oc-2c1 | -36 | 61* | 0 | -106
O=C(COc1ccccc1)Nc1nccs1 | 1 | 28* | -4 | 16
Cc1nc(Sc2ccccc2)c(C#N)cc1-c1ccccc1 | 2 | 130* | 0 | 1
O=S(=O)(c1cnc[nH]1)N1CCN(c2ccc(Cl)cc2)CC1 | 2 | 1 | 8 | -4
O=C1OC2(c3ccccc31)c1cc(I)c(O)c(I)c1Oc1c2cc(I)c(O)c1I | -43 | -176 | 15 | -146
Cc1cccc(N2C(=O)c3cccc4cccc(c34)C2=O)c1 | 4 | 7 | -1 | -2
O=C(CCc1nnc(CCC2CCCCC2)o1)NCCn1cccn1 | -3 | 15* | 1 | -7
CCN(CC)S(=O)(=O)c1ccc(N2CC(C(=O)NCCc3ccc(Cl)cc3)CC2=O)cc1 (stereo not given) | 35 | + | -6 | 1
CCOc1ccc(NC(=O)C2CC(=O)N(Cc3ccco3)C2)cc1 (stereo not given) | -4 | -5 | -3 | -3
Cc1cccc(N2CCN(C(=O)COc3ccc4c(C)cc(=O)oc4c3C)CC2)c1C | -3 | -8 | -2 | -4
COc1ccc(C(=O)COC(=O)C(CCSC)NS(=O)(=O)c2ccc(Cl)cc2)cc1 (stereo not given) | . | 176* | 13 | .
CN(C)S(=O)(=O)N(CC(=O)N1CCN(Cc2ccccc2)CC1)c1ccccc1 | 33 | 9 | -1 | -6
O=C(Oc1ccc(=O)n(-c2ccccc2)n1)c1cccc(Cl)c1 | -2 | 3 | 44* | -8
COC(=O)C1=C(C)N(Cc2ccccc2)C(=NCc2cccc(Cl)c2)N[C@H]1c1ccccc1 | 37 | 1 | 6 | 7
CCCN(CCC)CCCNC(=S)Nc1ccc2nc3n(c(=O)c2c1)CCCCC3 | -3 | 2 | 3 | -8
SMILES | APOBEC3A inh | LANA-H2B inh | HDAC3 inh | APOBEC3G inh
O=C(CSc1nnc(CNC(=O)c2cccs2)o1)NCCc1ccccc1 | -3 | 36* | 5 | -3
CCN1CCN(c2ccc(NC(=O)c3ccccc3F)cc2Cl)CC1 | 10 | 0 | -6 | -6
Cc1cnc(C(=O)OCC(=O)N2CCC(C)CC2)cn1 | 8 | -2 | 1 | 1
Cc1nn(C(=O)CNC(=O)c2ccccc2)c(C)c1C | -10 | 9.6* | -1 | -7
COc1ccc(Cl)cc1NC(=O)c1cc(-c2ccc(C)cc2O)n[nH]1 | 4 | 23* | -1 | -1
CC[C@]12c3[nH]c4cc(-c5ccco5)ccc4c3CCN1C(=O)[C@@H](CC(=O)NCc1ccc(OC)c(OC)c1)C[C@@H]2C(=O)N1CCN(C(=O)c2ccco2)CC1 | -1 | . | . | 26
NS(=O)(=O)c1cc2c(cc1Cl)NC(CC1CCCC1)NS2(=O)=O (stereo not given) | -5 | -1 | 21 | -10
O=C(CSc1ccccc1F)Nc1ccc(N2CCOCC2)cc1 | -3 | 18* | -1 | -5
CCn1cc(C(=O)O)c(=O)c2cc(F)c(N3CCN(C)CC3)cc21 | 1 | 3 | -8 | -3
O=C(CN1C(=O)C2CCCN2C(=O)c2ccccc21)Nc1ccccc1-n1cccc1 (stereo not given) | 2 | 30* | 1 | -4
CC(C)(C)C(=O)NC(c1ccccc1)c1c(O)ccc2ccccc12 (stereo not given) | -1 | -4 | -4 | -3
CCOc1ccc(N(C)S(=O)(=O)c2ccc(-c3ccc(=O)[nH]n3)s2)cc1 | 3 | 15* | 0 | 5
CN(Cc1ccccc1)C(=O)c1ccc(S(=O)(=O)N(C)c2ccccc2)cc1 | -4 | -4 | -7 | -6
CCCCn1c(N)c(N(CCC(C)C)C(=O)c2ccc3ccccc3c2)c(=O)[nH]c1=O | 0 | 32* | -5 | 1
O=C(CSCc1ccco1)c1ccc(Cl)s1 | 13 | 1 | 90* | -1
Cc1cc(F)cc(C)c1Cn1cnc2c(cnn2C(C)(C)C)c1=O | 1 | -5 | -4 | 5
CCOC(=O)C1=C(C)C/C(=N\NC(=O)c2ccccc2O)CC1 | -6 | 17* | -7 | 0
CCOC(=O)c1c(O)c(O)c(C(=O)OCC)n1-c1ccccc1 | -1 | -1 | -3 | 6
C[C@]12c3[nH]c4ccccc4c3CCN1C(=O)C(CC(=O)NCc1ccco1)C[C@@H]2C(=O)N1CCOCC1 (stereo not given in full) | -5 | 94* | -1 | -7
COc1cc(OC)c(C2CC(=O)N3CN(c4ccccc4)CSC3=C2C#N)cc1OC (stereo not given) | -4 | 2 | 42* | 25
O=C(C1=C(O)C(=O)N(CCCN2CCOCC2)C1c1ccccn1)c1cc2ccccc2o1 (stereo not given) | 0 | 28* | 6 | -2
CCCC(C(=O)O)N1C(=O)/C(=C/c2cccn2C)SC1=S (stereo not given) | . | -26 | 11 | .
CCN(CC(=O)Nc1ccccc1C(F)(F)F)C(=O)c1ccccc1SCC(=O)N1CCCC1 | -2 | 35* | -2 | -9
COc1ccccc1NS(=O)(=O)c1ccc(C(=O)Nc2ncccc2O)cc1 | -4 | 1 | 79* | -7
CCOc1ccc(CCNC(=O)COC(=O)c2nn(C)c(=O)c3ccccc23)cc1OCC | 5 | 12* | 7 | -1
Cc1ccc(-c2cc(-c3ccccc3)nc(N(C)N)n2)cc1 | 2 | -5 | 6 | -9
CCOC(=O)N1CCN(C(=O)c2cc3cc(C)ccc3[nH]2)CC1 | -7 | 13* | -5 | -5
CCN(C(=O)Nc1ccccc1)c1ccccc1 | 2 | 17* | -5 | 1
COc1ccc(C(=O)O/N=C2\CCS(=O)(=O)c3sccc32)cc1 | 19 | -3 | 52* | -4

From PubChem
